Here are results for 34 compounds from PubChem BioAssay (EPA / NIEHS).

The target of test [1] is Cellular tumor antigen p53 (Homo sapiens) (UniProt P04637). The test is described as follows: TOX21_p53_BLA_p2_ratio: Tox21 HCT-116 p53 Agonism Beta-lactamase Assay, Ratio, Phase 2 (AID 2283592). In short, it runs like this: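 HCT-116 cells with p53-responsive beta-lactamase reporter, 4000 cells/well, preincubated 5 h, then compound in DMSO (217-fold dilution) for 16 h at 37C. CCF4-AM substrate 2 h at room temperature; 460/530 nm emission ratio fitted upward versus DMSO.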

The target is the same in test [2]. As to the kind of experiment: TOX21_p53_BLA_p3_ratio: Tox21 HCT-116 p53 Agonism Beta-lactamase Assay, Ratio, Phase 3 (AID 2283596). In short, it runs like this: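 HCT116 p53-bla cells (4000/well) given compound in DMSO (217-fold dilution) after 5 h, incubated 16 h at 37C. CCF4-AM substrate 2 h at room temperature; 460/530 nm emission ratio, gain fitted against DMSO.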

Test [3] in a line: TOX21_p53_BLA_p4_viability: Viability Assessment in the Tox21 HCT-116 p53 Agonism Beta-lactamase Assay, Phase 4 (AID 2283597).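 Note: hits lower the luminescence signal meaning cytotoxicity.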 In short, it runs like this:
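HCT-116 p53-bla cells, 4000/well, dosed after 5 h attachment and incubated 16 h at 37 °C, 5% CO2. Viability from CellTiter-Glo ATP luminescence after 30 min at room temperature, taken after the beta-lactamase read; loss of signal indicates cytotoxicity.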

For test [4], the target named is Cellular tumor antigen p53 (Homo sapiens) (UniProt P04637). As to the kind of experiment: TOX21_p53_BLA_p5_ratio: Tox21 HCT-116 p53 Agonism Beta-lactamase Assay, Ratio, Phase 5 (AID 2283599). In short, it runs like this:
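Beta-lactamase reporter ratio (blue 460 nm over green 530 nm, 405 nm excitation) after 2 h CCF4-AM loading, in HCT-116 cells exposed 16 h at 37 C to compounds pinned at 217-fold dilution. Increases relative to DMSO baseline scored.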

Test [5] has the same target. As to the kind of experiment: TOX21_p53_BLA_p4_ratio: Tox21 HCT-116 p53 Agonism Beta-lactamase Assay, Ratio, Phase 4 (AID 2283601). An outline of the steps: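 Signal is the blue/green (460nm/530nm) ratio of cleaved versus uncleaved CCF4-AM substrate, read after 2 h substrate loading. Cells were HCT116 carrying the p53-responsive beta-lactamase reporter, dosed 16 h at 37C, 5% CO2; CellTiter-Glo measured in parallel.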

Test [6] concerns the target Thyroid hormone receptor alpha (Rattus norvegicus) + Thyroid hormone receptor beta (Rattus norvegicus) (UniProt P18113+P63059). The test is described as follows: TOX21_TR_LUC_GH3_Antagonist_Followup: Tox21 GH3 Thyroid Hormone Receptor Antagonism Luciferase Follow-Up Assay (AID 2283942). An outline of the steps:
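Confirmatory qHTS, antagonist mode: T3 (1.0 nM final) + test cpd, 15 conc, 92 uM–5nM final, GH3 rat pituitary line, 24 h, 37C. Luc reporter, RLU vs DMSO.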

Test [7] can be described thus: TOX21_TRB_BLA_Antagonist_Followup_viability: Viability Assessment in the Tox21 Thyroid Hormone Receptor beta Antagonism Beta-lactamase (BLA) Follow-Up Assay (AID 2283961). In short, it runs like this:
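HEK293T cells with GAL4-human TRβ LBD and UAS-bla reporter, 3,000 cells/well in 2% charcoal-stripped FBS medium; 11-point concentrations in triplicate, 18 h at 37C. Viability from ATP by CellTiter-Glo luminescence, 30 min RT, same plates.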

A further test deals with THRB (gene 7068) (UniProt P10828). The test is described as follows: TOX21_TRB_COA_Antagonist_Followup_ratio: Tox21 Thyroid Hormone Receptor beta Antagonism through Coactivator Recruitment Follow-Up Assay, Ratio (AID 2283967). An outline of the steps: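 Test compound was incubated with 5.0 nM GST-TRβ LBD in 0.10% BSA. Then 200 nM fluorescein-SRC-2 peptide and 2 nM terbium anti-GST antibody were added. TR-FRET (520:495 nm) was measured and normalized to DMSO and T3 controls.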

Test [8] addresses Retinoic acid receptor RXR-alpha (Homo sapiens) (UniProt P19793). The test is described as follows: TOX21_TR_RXR_BLA_Antagonist_Followup_ratio: Tox21 Thyroid Hormone Receptor beta Retinoid X Receptor alpha (RXRa) Antagonism Beta-lactamase (BLA) Follow-Up Assay, Ratio (AID 2283972). An outline of the steps: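 RXRa-UAS-bla HEK293T cells, 2,500/well in phenol red-free DMEM with 2% charcoal-stripped FBS, 5 h attachment, then compounds (11 concentrations, triplicate) for 16 h at 37C; FRET-B/GCCF4-AM substrate 2 h RT; 460:530 nm ratio, loss of signal vs DMSO.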

A short description of test [9]: TOX21_TR_RXR_BLA_Antagonist_Followup_viability: Viability Assessment in the Tox21 Thyroid Hormone Receptor beta Retinoid X Receptor alpha (RXRa) Antagonism Beta-lactamase (BLA) Follow-Up Assay (AID 2283979). In short, it runs like this:
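Follow-up compounds (11 concentrations, triplicate) were incubated 16 h at 37C/5% CO2 with HEK293T RXRa-bla cells seeded at 2,500/well in charcoal-stripped-serum medium. ATP content by CellTiter-Glo luminescence gave viability; curves fitted in both directions against DMSO.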

The nature of test [10]: TOX21_p53_BLA_p5_viability: Viability Assessment in the Tox21 HCT-116 p53 Agonism Beta-lactamase Assay, Phase 5 (AID 2283600). An outline of the steps:
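HCT-116 p53 beta-lactamase reporter cells, 4000/well, were exposed to compound (pin transfer, 217-fold dilution) for 16 hours at 37C. Cellular ATP was read by CellTiter-Glo luminescence after 30 min at room temperature.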

Records with an inconclusive call do not appear. Activity calls are given as the source filed them. Rule for the calls: active = hit-call score of the fitted dose curve at least 0.9, where 1 is the maximum; inconclusive = response in the unintended direction; inactive = score below 0.9.

Cellular tumor antigen p53 (Homo sapiens), sequence (P04637 whole entry, looked up): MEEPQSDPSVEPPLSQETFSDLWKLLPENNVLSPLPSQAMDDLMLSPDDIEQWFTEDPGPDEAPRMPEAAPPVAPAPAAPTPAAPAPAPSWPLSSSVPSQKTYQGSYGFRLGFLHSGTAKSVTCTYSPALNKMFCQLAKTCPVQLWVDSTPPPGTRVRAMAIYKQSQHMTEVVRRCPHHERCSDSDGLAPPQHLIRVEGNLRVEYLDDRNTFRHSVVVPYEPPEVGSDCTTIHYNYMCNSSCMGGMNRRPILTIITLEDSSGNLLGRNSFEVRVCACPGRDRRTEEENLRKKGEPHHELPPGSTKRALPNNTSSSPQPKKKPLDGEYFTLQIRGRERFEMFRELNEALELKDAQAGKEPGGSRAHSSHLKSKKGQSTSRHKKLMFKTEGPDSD
THRB (gene 7068), sequence (P10828 whole entry, looked up, the tested form may be a part): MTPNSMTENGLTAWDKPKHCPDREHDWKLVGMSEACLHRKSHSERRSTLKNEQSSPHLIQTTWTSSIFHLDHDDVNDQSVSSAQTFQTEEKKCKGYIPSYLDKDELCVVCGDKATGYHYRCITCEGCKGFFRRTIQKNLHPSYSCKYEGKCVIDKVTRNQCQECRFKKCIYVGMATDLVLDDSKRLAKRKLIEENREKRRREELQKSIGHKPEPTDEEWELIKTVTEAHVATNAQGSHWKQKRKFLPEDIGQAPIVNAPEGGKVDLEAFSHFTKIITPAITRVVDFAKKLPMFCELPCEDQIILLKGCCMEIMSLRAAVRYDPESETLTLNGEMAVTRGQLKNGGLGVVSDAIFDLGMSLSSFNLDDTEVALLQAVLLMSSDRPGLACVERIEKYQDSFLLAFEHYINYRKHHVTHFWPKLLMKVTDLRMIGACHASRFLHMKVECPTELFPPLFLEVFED
Retinoic acid receptor RXR-alpha (Homo sapiens), sequence (P19793 whole entry, looked up): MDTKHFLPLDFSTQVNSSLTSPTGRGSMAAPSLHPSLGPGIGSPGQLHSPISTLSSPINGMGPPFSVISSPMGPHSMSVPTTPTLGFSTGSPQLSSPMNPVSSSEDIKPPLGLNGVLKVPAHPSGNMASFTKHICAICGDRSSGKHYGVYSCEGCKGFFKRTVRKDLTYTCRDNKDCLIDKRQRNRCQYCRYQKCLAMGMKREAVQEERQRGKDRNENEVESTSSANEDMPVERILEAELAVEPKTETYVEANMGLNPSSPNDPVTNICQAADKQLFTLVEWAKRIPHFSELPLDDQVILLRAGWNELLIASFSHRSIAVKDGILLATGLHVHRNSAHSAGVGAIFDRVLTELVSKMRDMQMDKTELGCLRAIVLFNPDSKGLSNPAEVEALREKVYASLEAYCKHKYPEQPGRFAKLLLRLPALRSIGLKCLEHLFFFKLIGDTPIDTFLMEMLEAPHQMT

`COc1cc(C(=O)NC2CCCNC2)cc(OC)c1OC` (stereo not drawn): the outcome in [1], in test [2], in test [3], in test [4], in test [5] and in test [6] was inactive. Also, the result (in test [7]; with THRB (gene 7068); in test [8]; in test [9]) was inactive.

Take `C1CCCNCCC1`: the outcome in test [1], in [2], in [3] and in test [5] was inactive.

`CN1CCOC(c2ccccc2)c2ccccc2C1` (stereo not drawn): the outcome in test [1], in test [2], in [3] and in test [5] was inactive.

In the case of `NC1=NCC2c3ccccc3Cc3ccccc3N12` (stereo not drawn), the result in test [1], in test [2], in [3], in [4] and in test [5] was inactive.

`CCCCCCCCCCCCCCCCI`: the outcome in [1], in [2], in test [3], in [4] and in test [5] was inactive.

Regarding `O=C(c1ccc(O)cc1)c1ccc(O)cc1`, the result in test [1], in [2] and in test [4] was inactive.

A word on the AC50: it is the midpoint of the concentration-response curve, whichever way the signal moves. As for `Cc1ccc(N(CC2=NCCN2)c2cccc(O)c2)cc1`, the figures for the AC50 in [1] and in [5] were 31 µM (active) and 30.4 µM (active), respectively. The result in [2] and in test [3] was inactive.

In the case of `Nc1ccc(N=Nc2ccc(N)cc2)cc1`, the result in [1], in test [2] and in test [4] was inactive.

Take `CCCCCC(C)N` (stereo not drawn): the result in [1], in [2], in test [3], in test [10] and in test [5] was inactive.

On to `COc1ccc(-c2cc(C(F)F)nn2-c2ccc(S(N)(=O)=O)cc2)cc1F`, for which the outcome in [1], in test [2], in [3] and in test [5] was inactive.

`O=C(O)[C@H]1CN(C/C=C/P(=O)(O)O)CCN1`: the outcome in [1], in test [2], in test [3] and in test [5] was inactive.

Take `CCCOc1ccc2nc(NC(=O)OC)[nH]c2c1`: the outcome in test [1] and in test [4] was inactive. Further, in [2], the AC50 is 0.24 µM (active).

For `NC(=O)OCC(O)COc1ccc(Cl)cc1` (stereo not drawn), the result in [1], in test [2] and in test [4] was inactive.

Turning to `CS(=O)(=O)c1ccc([C@@H](O)[C@@H](COC(=O)CN)NC(=O)C(Cl)Cl)cc1`, the result in test [1], in test [2], in [3] and in test [10] was inactive.

For `CC(C)c1ncc([N+](=O)[O-])n1C`, the outcome in test [1], in [2], in test [4] and in [10] was inactive.

On to `C=CC[N@@+]12CC[C@@]34c5ccccc5N5/C=C6/[C@H]7C[C@H]8[C@@]9(CC[N@@+]8(CC=C)C/C7=C/CO)c7ccccc7N(/C=C(/[C@@H](C[C@@H]31)/C(=C\CO)C2)[C@H]54)[C@@H]69`, for which the result in [1], in test [2] and in [4] was inactive.

For the compound `CCCc1nc2c(C)cc(-c3nc4ccccc4n3C)cc2n1Cc1ccc(-c2ccccc2C(=O)O)cc1`, the result in test [1], in test [2] and in [4] was inactive.

Take `CC(=O)Nc1cccc(N)c1`: in test [1], the AC50 was 84.4 µM (active). Further, the outcome in test [2] and in test [4] was inactive.

Take `C=C1[C@H](CO)[C@@H](O)C[C@@H]1n1cnc2c(=O)[nH]c(N)nc21`: the outcome in test [1], in test [2], in [3], in [10] and in [5] was inactive.

Turning to `S=C(SSSSSSC(=S)N1CCCCC1)N1CCCCC1`, the outcome in [1], in [2], in test [3], in [10] and in test [5] was inactive.

Turning to `CC(=O)OCC[N+](C)(C)C`, the outcome in test [1], in test [2], in test [3], in [10] and in test [5] was inactive.

Regarding `CN(CCOc1ccc(NS(C)(=O)=O)cc1)CCc1ccc(NS(C)(=O)=O)cc1`, the result in test [1] and in test [2] was inactive. Besides, the AC50 in test [4] was 37.7 µM (active).

Take `Cc1ccccc1OCC(O)CNCCOc1ccc(C(N)=O)cc1` (stereo not drawn): the outcome in test [1], in test [2] and in [4] was inactive.

Consider `COc1ccc(/C=C/c2cc(OC)cc(=O)o2)cc1`, for which the outcome in test [1], in test [2], in test [3], in test [4] and in test [5] was inactive.

As to `CC1CCCC(=O)C1=O` (stereo not drawn), the result in test [1], in test [2], in test [3], in test [10] and in test [5] was inactive.

Consider `CO[C@H]1[C@@H](O)[C@H](N)[C@@H](O[C@H]2O[C@H]([C@H](C)N)CC[C@H]2N)[C@H](O)[C@@H]1N(C)C(=O)CN`, for which the outcome in test [1], in test [2], in [3] and in test [10] was inactive.

With `CCOC(=O)CCC(=O)O[C@H]1[C@H](O[C@@H]2[C@@H](C)[C@H](O[C@H]3C[C@@](C)(OC)[C@@H](O)[C@H](C)O3)[C@@H](C)C(=O)O[C@H](CC)[C@@](C)(O)[C@H](O)[C@@H](C)C(=O)[C@H](C)C[C@@]2(C)O)O[C@H](C)C[C@@H]1N(C)C`, the outcome in test [1], in test [2], in test [3] and in [5] was inactive.

On to `CCC=O`, for which the result in test [1], in test [2] and in test [4] was inactive.

As for `C=C(C)C(=O)OC`, the result in test [1], in test [2], in test [3], in test [4] and in [5] was inactive.

As for `CN1CCc2c(c3ccccc3n2Cc2ccccc2)C1`, the outcome in test [1], in test [2], in test [3] and in test [5] was inactive.

For the compound `O=C(O)CCC/C=C\C[C@@H]1[C@@H](/C=C/[C@@H](O)COc2cccc(Cl)c2)[C@H](O)C[C@@H]1O`, the result in test [1], in test [2] and in test [4] was inactive.

`CN(C)CCC=C1c2ccccc2C=Cc2ccccc21`: the outcome in [1], in test [2], in [3], in test [4] and in test [5] was inactive.

Consider `O=C(O)CP(=O)(O)O`, for which the outcome in [1], in test [2], in test [3], in test [10] and in test [5] was inactive.

On to `COC(=O)CS`, for which the outcome in test [1], in test [2], in test [3], in [4] and in [5] was inactive.
